Test [1] in a line: qHTS assay to identify small molecule agonists of the estrogen receptor alpha (ER-alpha) signaling pathway in the presence of an antagonist - cell viability counter screen (AID 1259386).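 Further: cells exposed to compounds for 22 h at 37 °C before the viability read; nearly all actives have a fitted effect of over 30% in size.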 Further: potency means the concentration at half of the fitted maximal effect. In outline:
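Using estrogen-depleted VM7Luc4E2 cells, the 15-concentration compound series was applied together with 10.0nM ICI-182,780 and incubated 22hr at 37C/5% CO2. Cell viability was then scored by CellTiter-Fluor.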
A general note: qHTS replaces the single test concentration by a dilution series.

For test [2], the target named is Progesterone receptor (Homo sapiens) (UniProt P06401). Description: qHTS assay to identify small molecule agonists of the progesterone receptor (PR) signaling pathway (AID 1346784; calls by dose curve; further: nearly all actives have a fitted effect of over 30% in size; further: potency means the concentration at half of the fitted maximal effect). In outline: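 PR-UAS-bla HEK 293T cells (beta-lactamase reporter under UAS) in 2% charcoal-stripped FBS, dosed with 23 nL compound after 6 hr, incubated 16hr at 37C. LiveBLAzer B/G FRET substrate added, fluorescence read after 2 hours.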
Sequence of Progesterone receptor (Homo sapiens) (P06401 whole entry, looked up): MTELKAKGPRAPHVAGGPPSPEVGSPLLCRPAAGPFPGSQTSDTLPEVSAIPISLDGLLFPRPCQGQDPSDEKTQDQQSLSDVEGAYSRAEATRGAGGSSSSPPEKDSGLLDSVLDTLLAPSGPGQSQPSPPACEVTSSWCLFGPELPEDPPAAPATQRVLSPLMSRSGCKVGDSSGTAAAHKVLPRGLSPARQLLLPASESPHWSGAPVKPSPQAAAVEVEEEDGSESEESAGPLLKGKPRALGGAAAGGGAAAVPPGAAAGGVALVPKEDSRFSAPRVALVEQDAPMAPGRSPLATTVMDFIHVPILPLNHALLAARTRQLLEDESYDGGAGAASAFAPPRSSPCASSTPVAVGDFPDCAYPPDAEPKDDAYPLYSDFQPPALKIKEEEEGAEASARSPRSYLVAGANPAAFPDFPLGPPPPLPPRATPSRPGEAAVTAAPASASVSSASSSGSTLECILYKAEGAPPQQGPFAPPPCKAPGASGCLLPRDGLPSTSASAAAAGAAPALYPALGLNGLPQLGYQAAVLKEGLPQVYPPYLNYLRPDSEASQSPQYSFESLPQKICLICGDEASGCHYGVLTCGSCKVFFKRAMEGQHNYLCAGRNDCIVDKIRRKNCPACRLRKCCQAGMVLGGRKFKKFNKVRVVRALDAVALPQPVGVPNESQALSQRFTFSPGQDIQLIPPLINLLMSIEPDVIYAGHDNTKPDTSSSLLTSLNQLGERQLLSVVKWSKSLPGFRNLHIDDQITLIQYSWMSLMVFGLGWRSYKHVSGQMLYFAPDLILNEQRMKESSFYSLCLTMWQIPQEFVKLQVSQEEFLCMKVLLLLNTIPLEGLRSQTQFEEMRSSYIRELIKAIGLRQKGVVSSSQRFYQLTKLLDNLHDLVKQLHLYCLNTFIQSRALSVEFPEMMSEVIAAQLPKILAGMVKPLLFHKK

Test [3] shares this target. Put plainly: qHTS assay to identify small molecule antagonists of the progesterone receptor (PR) signaling pathway (AID 1346795; active means well fitted inhibition curve with a large enough effect in the signal ratio in the repeat runs, not every such curve was filed as active; the % refers to the signal ratio). In outline:
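PR-UAS-bla HEK293T cells with beta-lactamase reporter under UAS control, in 2% charcoal-stripped FBS, treated with compounds plus 1 nM promegestone (R5020, final) for 16 hr at 37C. Read-out: FRET beta-lactamase substrate fluorescence after 2 hr at room temperature.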

A short description of test [4]: qHTS assay to identify small molecule agonists of the progesterone receptor (PR) signaling pathway - cell viability counter screen (AID 1346799; calls by dose curve; further: nearly all actives have a fitted effect of over 45% in size; further: potency means the concentration at half of the fitted maximal effect). In outline: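 Counter screen in the PR-UAS-bla HEK293T wells (2% charcoal-stripped FBS, 16 h compound exposure at 37 C) after the bla read. CellTiter-Glo added, 30 min at room temperature, luminescence read as cell viability.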

Test [5] is described as follows: qHTS assay to identify small molecule antagonists of the TGF-beta/Smad signaling pathway - cell viability counter screen (AID 1346824). Further: nearly all actives have a fitted effect of over 50% in size. In outline: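 SBE-bla HEK 293T cells, incubated overnight, then compound plus 0.25 ng/mL TGF-beta1 (stock added) for 5 hr at 37 C. Viability was read in the same wells by CellTiter-Glo luminescence after 30 min at room temperature.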

A short description of test [6]: qHTS assay to identify small molecule agonists of the TGF-beta/Smad signaling pathway - cell viability counter screen (AID 1346829). Further: top concentration of the series differs between compounds; nearly all actives have a fitted effect of over 45% in size. In outline:
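In parallel with the Smad reporter read, viability of HEK 293T cells stably carrying SBE-bla is quantified by ATP luminescence following 5 hr compound treatment.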

A short description of test [7]: qHTS assay to identify small molecule agonists of the TGF-beta/Smad signaling pathway (AID 1346859; active means well fitted activation curve with a large enough effect in the signal ratio in the repeat runs, not every such curve was filed as active; the % refers to the signal ratio; further: series mostly up to about 77 µM). In outline: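 SBE-bla HEK293T cells plated overnight, then compound exposure for 5 h at 37 C. Beta-lactamase reporter read with LiveBLAzer B/G FRET substrate after 2 h at room temperature, fluorescence at 405 nm excitation, 460/530 nm emission.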
For test [8], the target named is Thyrotropin-releasing hormone receptor (Homo sapiens) (UniProt P34981). Put plainly: qHTS assay to identify small molecule antagonists of the thyrotropin-releasing hormone receptor (TRHR) signaling pathway (AID 1346877; active means well fitted inhibition curve with a large enough effect in the repeat runs, not every such curve was filed as active; further: series mostly up to about 51 µM). In outline: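 Calcium signal in dye-loaded TRHR/HEK293 cells; compounds added 5 min before TRH (1 nM final); fluorescence monitored 3 min at 1 s steps.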
Sequence of Thyrotropin-releasing hormone receptor (Homo sapiens) (P34981 whole entry, looked up): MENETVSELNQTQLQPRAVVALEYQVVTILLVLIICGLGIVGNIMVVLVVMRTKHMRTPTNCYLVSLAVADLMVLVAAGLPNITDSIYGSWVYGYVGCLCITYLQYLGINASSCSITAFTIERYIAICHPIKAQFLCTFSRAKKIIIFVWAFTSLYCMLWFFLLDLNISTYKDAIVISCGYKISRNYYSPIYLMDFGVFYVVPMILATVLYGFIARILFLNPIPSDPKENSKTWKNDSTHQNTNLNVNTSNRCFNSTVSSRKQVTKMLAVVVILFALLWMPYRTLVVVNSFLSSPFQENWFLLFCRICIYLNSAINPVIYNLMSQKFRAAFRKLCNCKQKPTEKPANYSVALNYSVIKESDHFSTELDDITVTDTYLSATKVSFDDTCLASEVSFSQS

For test [9] the target is unchanged. Description: qHTS assay to identify small molecule agonists of the thyrotropin-releasing hormone receptor (TRHR) signaling pathway (AID 1346891; calls by dose curve; further: series mostly up to about 58 µM). In outline:
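HEK293 cells expressing TRHR plated 18 h at 37 C/5% CO2, calcium dye-loaded 2 h at 37 C, then compound added (agonist mode); kinetic calcium fluorescence read 3 min at 1 s intervals; 15 concentrations in triplicate.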

Test [10] is described as follows: Human pregnane X receptor (PXR) small molecule agonists, qHTS cell viability counter screen (AID 1346977). Further: nearly all actives have a fitted effect of over 50% in size. Further: potency means the concentration at half of the fitted maximal effect. In outline: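 PXR-Luc HepG2 cells (2,000/well, 5% charcoal-stripped FBS) preincubated 5 hr, then exposed to compounds 24 hr at 37 C. Viability read in the same wells by CellTiter-Fluor fluorescence, reagent added at 23 hr, 1 hr incubation.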
Test [11] in a line: Caspase-3/7 induction in HepG2 cells by small molecules, qHTS assay (AID 1346978). Further: nearly all actives have a fitted effect of over 15% in size. In outline: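 Wild-type HepG2 cells, 2,000/well, settled 5 hr at 37 C and 5% CO2, then compound-treated for 17 hr; caspase-3/7 activity read by luminescent Caspase-Glo 3/7 after 30 min at room temperature.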
The nature of test [12]: Caspase-3/7 induction in CHO-K1 cells by small molecules, qHTS cell viability counter screen (AID 1346979). Further: nearly all actives have a fitted effect of over 35% in size. Further: potency means the concentration at half of the fitted maximal effect. In outline: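 Wild-type CHO-K1 cells (1,500/well) treated with compound after 5 h plating; after 16 h at 37C, viability read as CellTiter-Fluor fluorescence following 1 h reagent incubation, in the same wells as the caspase read.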
A short description of test [13]: Caspase-3/7 induction in HepG2 cells by small molecules, qHTS cell viability counter screen (AID 1346981). Further: series mostly up to about 92 µM; nearly all actives have a fitted effect of over 30% in size. In outline: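 After a 5-hr attachment period at 37 C and 5% CO2, wild-type HepG2 cells received compounds in DMSO. Sixteen hours later CellTiter-Fluor was dispensed and the fluorescent signal quantified after a further hour.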
The target of test [14] is Nuclear receptor subfamily 1 group I member 2 (Homo sapiens) (UniProt O75469). Description: Human pregnane X receptor (PXR) small molecule agonists, qHTS assay (AID 1346982). Further: nearly all actives have a fitted effect of over 35% in size. Further: potency means the concentration at half of the fitted maximal effect. In outline: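 Tox21 qHTS; PXR-Luc HepG2; compounds pinned from DMSO; 24 hr, 37 C; ONE-Glo luciferase detection, 30 min room temperature.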
Sequence of Nuclear receptor subfamily 1 group I member 2 (Homo sapiens) (O75469 whole entry, looked up): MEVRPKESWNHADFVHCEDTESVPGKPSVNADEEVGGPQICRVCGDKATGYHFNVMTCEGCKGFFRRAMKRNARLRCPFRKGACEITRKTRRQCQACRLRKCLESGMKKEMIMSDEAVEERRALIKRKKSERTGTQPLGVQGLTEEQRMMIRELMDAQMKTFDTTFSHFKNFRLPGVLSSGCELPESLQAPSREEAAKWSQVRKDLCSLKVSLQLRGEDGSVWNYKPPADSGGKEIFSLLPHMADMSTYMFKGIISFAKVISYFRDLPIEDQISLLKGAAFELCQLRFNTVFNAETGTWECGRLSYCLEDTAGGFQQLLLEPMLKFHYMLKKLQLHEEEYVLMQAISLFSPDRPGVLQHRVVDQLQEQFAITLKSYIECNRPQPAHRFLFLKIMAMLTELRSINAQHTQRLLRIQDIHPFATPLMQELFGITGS
Test [15] can be described thus: qHTS assay to identify small molecule antagonists of the progesterone receptor (PR) signaling pathway - cell viability counter screen (AID 1346798). Further: nearly all actives have a fitted effect of over 50% in size. Further: potency means the concentration at half of the fitted maximal effect. In outline:
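PR-UAS-bla HEK293T cells, 3,000/well in 2% charcoal-stripped FBS medium, dosed with compounds plus R5020 agonist and incubated 16 h at 37C. Viability then measured in the same wells by CellTiter-Glo luminescence after 30 min at RT.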

Test [16] can be described thus: Caspase-3/7 induction in CHO-K1 cells by small molecules, qHTS assay (AID 1346980). Further: nearly all actives have a fitted effect of over 15% in size. In outline:
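Wild-type CHO-K1 cells exposed to compounds for 17hr at 37 C, 5% CO2. Caspase-3/7 activity then measured by Caspase-Glo 3/7 luminescence after 30min at room temperature.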

Test [17] deals with Cytochrome P450 2D6 (Homo sapiens) (UniProt P10635). Description: Cytochrome P450 Family 2 Subfamily D Member 6 (CYP2D6) small molecule antagonists: luciferase reporter qHTS assay (AID 1671196). Further: nearly all actives have a fitted effect of over 50% in size. Further: potency means the concentration at half of the fitted maximal effect. In outline: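 Room-temperature luminescent CYP2D6 activity assay: compound preincubated 10 min with enzyme–substrate mix, NADPH-initiated reaction 1 h, detection reagent 20 min before reading.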
Sequence of Cytochrome P450 2D6 (Homo sapiens) (P10635 whole entry, looked up): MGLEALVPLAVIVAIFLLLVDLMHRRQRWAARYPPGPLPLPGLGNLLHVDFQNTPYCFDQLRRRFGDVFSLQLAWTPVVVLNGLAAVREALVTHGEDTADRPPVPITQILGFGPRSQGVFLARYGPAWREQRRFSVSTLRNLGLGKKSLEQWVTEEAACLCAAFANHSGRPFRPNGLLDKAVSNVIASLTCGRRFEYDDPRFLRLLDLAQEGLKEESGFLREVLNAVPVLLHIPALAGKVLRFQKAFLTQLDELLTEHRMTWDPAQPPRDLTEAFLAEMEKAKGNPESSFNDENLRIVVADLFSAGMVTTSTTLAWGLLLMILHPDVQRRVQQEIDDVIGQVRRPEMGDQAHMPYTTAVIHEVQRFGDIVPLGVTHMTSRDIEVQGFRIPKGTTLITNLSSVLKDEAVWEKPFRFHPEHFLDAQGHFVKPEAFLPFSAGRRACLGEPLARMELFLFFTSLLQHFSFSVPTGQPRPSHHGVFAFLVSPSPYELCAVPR
(A reporter such as luciferase makes a cellular process visible.)

Test [18] deals with Nuclear receptor subfamily 1 group I member 2 (Homo sapiens) (UniProt O75469). Put plainly: CYP3A4 induction through human pregnane X receptor (PXR) by small molecules, qHTS assay (AID 1346984). Further: potency means the concentration at half of the fitted maximal effect; nearly all actives have a fitted effect of over 40% in size. In outline: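 Cells (DPX-2; HepG2 with PXR element plus CYP3A4-promoter luciferase) settled 5hr, then were treated 24hr at 37C. A 3hr, 3uM-final Luciferin-IPA step preceded luminescence measurement with One-Glo.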

For test [19] the target is unchanged. Put plainly: Human pregnane X receptor (PXR) activation by small molecules, qHTS assay (AID 1346985). Further: potency means the concentration at half of the fitted maximal effect; nearly all actives have a fitted effect of over 40% in size. In outline: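 DPX-2 cells (HepG2 co-transfected with a PXR response element and a CYP3A4-promoter luciferase construct) were seeded at 2,000 per well, rested 5 hr at 37C, then exposed to DMSO-dissolved compounds for 24 hr. Activation was read as luciferase luminescence.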

Molecules are shown by their SMILES. A number with no mark means an inactive call. Records with an inconclusive call do not appear. Active and inactive are the calls of the source. Unless noted, the call rests on the fitted dose curve; in most records, active means well fitted curve in the direction sought with a large enough effect in the repeat runs; inconclusive means weak or mixed curves; inactive means no such curve, though single readings can be large; an effect the other way counts as inactive or inconclusive.

On to `CC(C)=CC(=O)C=C(C)C`, for which the Potency entry in test [1], in [2], in test [3], in [4], in test [5] and in test [6] was “inactive” throughout. Besides, the Potency entry in [7], in test [9], in [10], in test [11], in test [12] and in test [13] was “inactive” each time. The Potency result in test [14] was “inactive”. Besides, the outcome in [8] was inactive.

For `CCCCN(CCCC)C(C(N)=O)c1ccc(OC)cc1` (stereo not drawn), the Potency result in test [1], in test [2], in [3], in [15], in [5] and in test [6] was “inactive” each time. The Potency entry in [7], in test [10], in test [11], in test [12], in test [16] and in test [13] was “inactive” in each case. Further, the values for the Potency in [14] and in test [17] were 11.9 µM (active) and 0.977 µM (active), respectively.

Consider `CCCCCC[C@@H](O)C/C=C\CCCCCCCC(=O)O`, for which the Potency result in test [1], in test [2], in test [3], in test [5], in [6] and in test [7] was “inactive” each time. Moreover, the Potency result in test [9], in [10], in [11], in test [16], in test [13] and in test [14] was “inactive” each time. Also, the Potency result in [17] is “inactive”. Moreover, the compound was classed as inactive in test [8].

As to `CNC(=O)c1cnn(-c2nc(N)c3ncn([C@@H]4O[C@H](CO)[C@@H](O)[C@H]4O)c3n2)c1`, the Potency entry in test [1], in [2], in test [3], in test [4], in test [5] and in test [6] was “inactive” in each case. Besides, the Potency entry in [7], in test [9], in test [10], in [11], in [12] and in [16] was “inactive” each time. Besides, the Potency entry in test [13] and in test [14] was “inactive” throughout. In test [8], the call was inactive.

For the compound `CN1CCCC(n2nc(Cc3ccc(Cl)cc3)c3ccccc3c2=O)CC1` (stereo not drawn), the Potency is 11.9 µM (active) in test [1]; 26.6 µM (active) in test [15]; 13.3 µM (active) in test [4]; 13.3 µM (active) in test [10]; 29.8 µM (active) in test [12]; 28.2 µM (active) in test [18]. The values for the Potency in test [19] and in test [17] were 20 µM (active) and 1.1 µM (active), respectively. The Potency result in test [2], in [5], in [6], in test [7], in test [9] and in test [11] was “inactive” each time. In addition, the Potency entry in test [16] is “inactive”. Also, in test [8], the call was inactive.

Turning to `Cc1ccc(OC(=O)c2ccccc2O)cc1`, the Potency result in test [1], in [2], in test [3], in test [15], in test [5] and in [6] was “inactive” throughout. Also, the Potency result in test [7], in test [9], in test [10], in test [11], in [12] and in test [16] was “inactive” each time. Also, the Potency entry in test [17] is “inactive”. Also, in [8], the result was inactive.

`CCOC(=O)c1ccc(I)cc1`: the Potency entry in test [1], in [3], in test [15], in [5], in [6] and in test [7] was “inactive” in each case. The Potency entry in [9], in test [10], in test [11], in [16], in test [13] and in test [14] was “inactive” throughout. Moreover, the Potency result in test [17] is “inactive”. Besides, the Potency in test [2] is 5.5 µM (active). Further, the outcome in test [8] was inactive.

With `C=CCc1ccccc1OCC(O)CNC(C)C` (stereo not drawn), the Potency entry in test [1], in test [2], in [3], in [15], in test [5] and in test [6] was “inactive” each time. Moreover, the Potency result in [7], in test [9], in test [10], in test [11], in test [12] and in test [16] was “inactive” in each case. The Potency result in test [13] and in test [14] was “inactive” in each case. For the same compound, in [8], the compound was classed as inactive. In addition, in test [17], the Potency is 5.49 µM (active).

These data come from PubChem BioAssay (Tox21).
